Most compounds without a hit are left out; they make up all but 1.6% or so of the library.
gsp agonist: activates gsp, the McCune-Albright syndrome mutation; gsp mutant cells, cAMP HTRF, 30 min; Potency, µM (highest dose often 76.9 µM), for inactives: top-dose activation (cAMP increase), usual class: activators; 340,000 compounds, 0.13% hits; AID 624287; active = well fitted activation curve with a large enough effect; inconclusive = small, poorly fitted or top-dose-only effect, or another doubt; inactive = no such curve, though single readings can be large or run the other way; cell line not stated here;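 note: phosphodiesterase inhibitor Ro 20-1724 added with compounds to block cAMP breakdown; potency is the fitted concentration of half-maximal effect; nearly all actives have a fitted effect of over 60% in size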
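Cells in DMEM/10% FBS with G418 were pretreated with compounds in DMSO plus […] (300 uM stock) for 30 min at 37C. cAMP was measured by HTRF (cAMP-d2 plus anti-cAMP antibody-K) after 30 min at room temperature.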
pAkt inh: inhibitors of Akt phosphorylation; Neuro2A IGF-stimulated pAkt S473 HTRF, 20 min; stronger effect = lower value; activity change, % for hits at 50 µM; 360,000 compounds, 0.32% hits; in the data active = activity change below about -80%; inconclusive = mostly about -51% to -80%; note: % is set by controls: 0 for no effect and ±100 for the full control effect
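Single-point screen (50 µM final compound) in Neuro2A cells stimulated 20 min with 6 nM IGF at 37 deg C. After lysis, Ser473-phosphorylated Akt read by HTRF (ex 330 nm, em 615/665 nm) as the 665/615 ratio.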
GRP78 ERSR act: ER stress response induction in glioma | U87-MG GRP78 promoter luciferase reporter, 16 h | Potency, µM, without a hit: at the highest dose activation, most hits filed as activators | 420,000 compounds, 0.02% hits | AID 602332; active = well fitted activation curve with a large enough effect; inconclusive = small, poorly fitted or top-dose-only effect; inactive = no such curve, though single readings can be large or run the other way; note: potency is the fitted concentration of half-maximal effect; series mostly up to about 76 µM; % of control where 0% means no effect; nearly all actives have a fitted effect of over 35% in size
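Stably transfected U87-MG human glioma cells carrying a GRP78-based luminescent sensor were seeded at 1000 cells/well, pin-dosed with compounds and incubated 16 h. Luciferase reagent was then added, and end-point luminescence was read after 10 min at room temperature.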
KCNH2 WT inh: blocks the wildtype human KCNH2 potassium channel; U2OS, BacMam KCNH2, thallium flux FluxOr; stronger effect = lower value; activity change, % at 1.84 µM; 340,000 compounds, 0.37% hits; AID 720551;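 active = maximum activity change below -70%; inconclusive = maximum activity change between -70% and -50%; inactive = maximum activity change above -50%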; note: % is set by controls: 0 for no effect and ±100 for the full control effect
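U2OS cells transduced with wild-type KCNH2 virus are loaded with FluxOr dye for 45 min, and thallium flux is measured in kinetic reads before and after stimulation buffer. Rate constants are normalized to DMSO controls.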
gsp antagonist: antagonizes gsp, the McCune-Albright syndrome mutation. gsp-mutant cells, cAMP HTRF, 30 min. Potency, µM (titrated, usually from 76.9 µM), for inactives: at the highest dose activity change, negative = inhibition, actives largely listed as inhibitors. 340,000 compounds, 0.4% hits. AID 624288; calls by dose curve; cell line not stated here;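 note: intracellular cAMP measured with PDE inhibitor Ro 20-1724 present during compound exposure; potency is the fitted concentration of half-maximal effect; % is set by controls: 0 for no effect and ±100 for the full control effect; nearly all actives have a fitted effect of over 65% in size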
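Cells, 2000/well, grown 16–24 h in DMEM 10% FBS with 0.5 mg/ml G418, then compounds plus […] (300 uM addition stock), 30 min at 37C. cAMP read by HTRF (cAMP-d2 and anti-cAMP antibody-K in lysis buffer) after 30 min RT.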
KCNH2 3.1 inh: inhibitors of human KCNH2 3.1 potassium channel isoform; U2OS KCNH2 3.1, thallium flux FluxOr; stronger effect = lower value; 340,000 compounds, 0.95% hits; AID 720553; activity change, % (tested at about 1.8 µM);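 active = maximum activity change below -70%; inconclusive = maximum activity change from -70% to -50%; inactive = maximum activity change above -50%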;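 note: thallium influx rate constant from kinetic fluorescence after stimulation buffer; % is set by controls: 0 for no effect and ±100 for the full control effect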
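U2OS cells transduced with KCNH2 3.1 mutant virus (1.77 x 10^8 /mL, 4 h), plated overnight at 37 C, loaded 45 min with FluxOr dye plus Red40 quencher. Thallium flux rate constant from kinetic reads after stimulation buffer, normalised to controls.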
Starred values were filed as active, the others as inactive; i = inactive; ? = inconclusive; / = no result given; [ ] = dose if it differs, or a comment.

SMILES | gsp agonist | pAkt inh | GRP78 ERSR act | KCNH2 WT inh | gsp antagonist | KCNH2 3.1 inh
CCOC(=O)c1cn(CC#N)c2cc(F)c(F)cc2c1=O | -1%[15.4 µM] | i | -3% | -70* | / | -4
CCc1ccc2nc(N(CCN(C)C)C(=O)/C=C/c3cccs3)sc2c1 | 13% | i | -7% | -43 | 9% | -127*
Cn1cc(C(=O)c2ccc(Cl)cc2Cl)cc1C(=O)N/N=C(\N)COc1ccccc1 | -7% | -109%* | -8% | 2 | -22% | -12
CCOC(=O)c1cc(-c2cccnc2)nn1-c1ccccc1 | -7%[15.4 µM] | i | -1% | 4 | -4% | 15
CCC(C)c1ccc(NC(=S)NCc2cccnc2)cc1 (stereo not given) | ? | i | 1% | 1 | -1% | -94*
O=C(NCc1ccncc1)C(=O)Nc1nc(C23CC4CC(CC(C4)C2)C3)cs1 | -6% | i | -5% | 10 | 45µM* | -25
COc1cc(/C=C2/NC(=O)N(Cc3ccccc3F)C2=O)ccc1Oc1ccc([N+](=O)[O-])cn1 | -36% | i | -5% | 4 | -13% | 4
COc1cccc(CN2CC(C(=O)NCCCc3ccncc3)CCC2=O)c1 (stereo not given) | 10% | i | -4% | -7 | 9% | -4
CN(C)CCCN(C(=O)/C=C/c1cccs1)c1nc2ccc(F)cc2s1 | -2%[15.4 µM] | i | -4% | -4 | 0% | -33
CCCCN(Cc1cc2cc(OC)ccc2[nH]c1=O)C(=O)c1ccco1 | ? | -93%* | -1% | -2 | -9% | 2
CCOC(=O)C1(CCCc2ccccc2)CCN(Cc2cn(CC)nc2C)CC1 | -16% | i | -2% | -17 | 6% | -93*
CC(C)c1ccc(OCc2ccc(C(=O)N3CCN(c4ccccn4)CC3)cc2)cc1 | 43% | i | -10% | -15 | -9% | -72*
Cn1c(SCC(=O)Nc2ccc(NC(=O)c3cccc(F)c3)cc2)nnc1-c1ccncc1 | 14%[15.4 µM] | i | -3% | 2 | 8% | 11
Cc1ccccc1-c1n[nH]c(=S)o1 | ? | -102%* | -2% | -2 | 40% | 15
COc1cccc(NC(=O)C(=O)N2CCOCC2)c1 | -14% | -100%* | 1% | 1 | 12% | -20
COc1cc(C(=O)N2CCN(C3CCCCC3)CC2)cc(OC)c1OC | 1% | i | -3% | 6 | 14% | 4
C=C(C)C1COc2cc3oc(=O)ccc3cc2O1 (stereo not given) | / | / | -3% | / | / | /
COC(=O)c1ccc(CSc2nnc(NC(=O)c3cc4c(s3)CCCC4)s2)cc1 | 22% | i | -4% | 1 | -3% | 2
O=c1c(-c2ccccc2)c(O)c2ccccc2n1-c1ccccc1 | 9%[15.4 µM] | i | -5% | -18 | 0% | -72*
COc1ccc(NC(=O)CSc2nc3c(c(=O)n2-c2ccccc2OC)SCC3)cc1 | -32% | i | -2% | 23 | 5% | -8
CCCCN(C)CCCNC(=O)C1CCC(CNS(=O)(=O)c2c(C)cc(C)cc2C)CC1 (stereo not given) | 6% | i | 4% | -26 | 3% | -77*
CC(C)c1nccn1S(=O)(=O)c1cc(Cl)ccc1Cl | -33% | i | -4% | -5 | -10% | -2
Cc1cccc(N2CCN(C(=O)c3nn(C)c4c3CSc3ccccc3-4)CC2C)c1 (stereo not given) | / | / | -6% | / | / | /
Cc1cc(C)c(C)c(S(=O)(=O)N2CCN(c3ccccn3)CC2)c1C | 17% | i | -1% | 7 | -7% | 4
CC(C)(C)c1ccc(NC(=O)N2CCN(c3ccc([N+](=O)[O-])cn3)CC2)cc1 | 3%[15.4 µM] | i | -4% | 3 | -21% | -103*
Cn1c(=O)c2c(ncn2CC(=O)Nc2ccccc2)n(C)c1=O | 4% | i | 1% | 2 | 8% | -1
CCCN1CCN(C(=O)Cn2cnc3ccc(S(=O)(=O)N4CCC(C)CC4)cc3c2=O)CC1 | 11%[15.4 µM] | i | -3% | -2 | 6% | -85*
COc1ccc(C(=O)c2c[nH]c(C(=O)NCc3ccco3)c2)cc1 | -35% | i | -2% | -12 | -8% | 27
Cc1ncc2c(c1CNS(=O)(=O)N(C)C)CCN(C(=O)/C=C/c1ccccc1F)C2 | / | / | -2% | / | / | /
